D1 potentiator: Potentiators of Human D1 Dopamine Receptor: qHTS. 360,000 tested, 0.036% active. potentiation, % at 10 µM. HEK293 TREx D1 cells, calcium flux, dopamine EC20 potentiation. D(1A) dopamine receptor (Homo sapiens), P21728; in the data active = potentiation above about 30%; note: 0% is about no effect
D1 antagonist: Antagonist of Human D 1 Dopamine Receptor: qHTS; activity change, negative = inhibition, % at 10 µM; AID 504652, 2011; HEK293 TREx D1 cells, calcium flux, dopamine EC80; stronger effect = lower value; 360,000 tested, 3.2% active; in the data active = activity change below about -30%; note: % is set by controls: 0 for no effect and ±100 for the full control effect
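Using tetracycline-induced force-coupled D1 Hek293 cells and a calcium dye, signals were followed for 180 s after compound, then for 180 s after EC80 dopamine, to detect inhibitors.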
D1 agonist: Allosteric Agonists of the Human D1 Dopamine Receptor: qHTS; D(1A) dopamine receptor (Homo sapiens), P21728; HEK293 T-REx D1 cells, calcium flux, agonist mode; activation, % at 2 µM; 360,000 tested, 1% active; in the data active = activation above about 30%; note: 0% is about no effect
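Inducible HEK293 T-REx D1 cells, force-coupled to calcium signalling, were plated at 4000 cells/well with tetracycline and held overnight at 30 C. After no-wash calcium dye loading, compound-evoked calcium rise over 180 s flagged agonists.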
DRD3 antagonist: qHTS of D3 Dopamine Receptor Antagonist: qHTS. max response, negative = inhibition, %. AID 652054, 2013. D3R cells, DiscoveRx beta-arrestin luminescence, antagonist mode; stronger effect = lower value. 360,000 tested, 2.5% active. D(3) dopamine receptor (Homo sapiens), P35462; in the data active = max response below about -50%; inconclusive = no clear call, values can overlap the other calls; note: % is set by controls: 0 for no effect and ±100 for the full control effect
Target sequence (P35462 whole entry, looked up): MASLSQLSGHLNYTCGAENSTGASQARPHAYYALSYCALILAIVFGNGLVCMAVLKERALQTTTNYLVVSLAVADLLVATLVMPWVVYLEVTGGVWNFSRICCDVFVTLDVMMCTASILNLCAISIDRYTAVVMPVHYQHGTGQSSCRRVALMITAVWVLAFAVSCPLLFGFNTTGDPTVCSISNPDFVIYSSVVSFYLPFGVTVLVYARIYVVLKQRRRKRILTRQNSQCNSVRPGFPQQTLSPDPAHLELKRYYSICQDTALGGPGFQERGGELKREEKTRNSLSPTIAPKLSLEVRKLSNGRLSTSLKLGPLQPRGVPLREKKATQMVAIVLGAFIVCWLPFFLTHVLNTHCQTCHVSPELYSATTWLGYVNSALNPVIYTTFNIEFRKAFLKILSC
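Cells plated overnight at 1500 cells/well, then exposed to library compounds with dopamine controls for 90 minutes at 37 degrees C. DiscoveRx reagent added for 30–60 minutes at room temperature; luminescence read, quantitative HTS format.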
D3 ag: qHTS of D3 Dopamine Receptor Agonist: qHTS | D3R DiscoveRx beta-arrestin cells, luminescence, 90 min | 410,000 tested, 0.58% active | max activation, %; in the data active = max activation above about 30%; note: 0% is about no effect
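Agonist mode: compounds and dopamine controls were applied to plated cells for 90 min at 37 degrees C after an overnight attachment at 1500 cells/well. Luminescent read-out followed 30 - 60 minutes at room temperature with DiscoveRx detection reagent.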
An asterisk follows results filed as active; ? = inconclusive; · = no result shown. Shown are actives, neighbours in structure and some others; about 6% of the full set was active somewhere.

SMILES | D1 potentiator | D1 antagonist | D1 agonist | DRD3 antagonist | D3 ag
CN(C)C(=O)c1ccc(NC(=O)c2cccc(S(=O)(=O)N3CCCc4ccccc43)c2)cc1 | -4.4 | -31.3* | 7.5 | -0.4 | 2.6
Cc1ccc(S(=O)(=O)NCC2CCC(C(=O)NCCc3ccc(Cl)cc3)CC2)cc1 (stereo not drawn) | -4.8 | -13.9 | 3.2 | · | -7.7
CCCCN1C(=O)C(O)(CC(=O)c2ccc(CC)cc2)c2cc(Br)ccc21 (stereo not drawn) | 0.5 | 12.1 | 5.5 | · | 1.7
Cc1c(C(=O)O)oc2c1ccc1ccccc12 | -3.5 | -11.7 | 0.8 | -26.6 | 1.5
COc1ccc2c(c1)CC(C(=O)NCCCN1CCN(c3ccccc3F)CC1)CO2 (stereo not drawn) | -3.1 | -18.8 | 2.7 | · | 13.7
CC(=O)Nc1ccccc1OCC(=O)c1ccc2c(c1)OCO2 | -0.3 | -0.4 | 4.4 | 13.3 | 46.6*
CCOc1ccccc1N(CC(=O)N1CCCCCC1)S(C)(=O)=O | 0.3 | 15.9 | -2.4 | -17.6 | 1.4
NC(=S)c1cc2ccc(O)cc2oc1=O | -5.1 | -12.2 | 6.1 | -68.3* | -25.1
Cc1ccccc1NC(=O)c1ccc(NS(=O)(=O)c2cc(C(C)(C)C)cc(C)c2C)cc1 | -5.1 | -84.6* | 0.4 | -57.0* | -26.2
CCOC(=O)c1ccc(NC(=S)N2CCSC2c2ccc(Cl)cc2)cc1 (stereo not drawn) | -8.0 | -11.6 | 30.6* | -22.0 | -11.2
COC(=O)Nc1nnc(/C=C/c2ccccc2)s1 | 0.8 | 2.1 | 1.7 | 10.2 | -0.4
O=C(C1CCCCC1)N(Cc1cccnc1)c1nc2c(F)cccc2s1 | -0.6 | · | -1.6 | · | -13.4
COC(=O)C(Cc1ccccc1)OS(N)(=O)=O (stereo not drawn) | -0.9 | -4.5 | 2.2 | -57.7* | -11.5
O=C(CN1C(=O)c2cccnc2Oc2ccc(Cl)cc21)NCCCN1CCCCC1 | 2.8 | -38.2* | 0.3 | · | -12.8
CCc1ccc(NC(=O)Cn2c(=O)n(CCC(=O)N3CCc4ccccc4C3)c(=O)c3ccccc32)cc1 | -1.2 | -31.1* | -0.8 | · | -9.7
Cc1ccc(CN2C(=O)c3ccccc3Sc3ccc(C(=O)NC4CCCCC4)cc32)cc1 | -0.6 | -7.8 | -2.4 | · | 8.1
N#C/C(=C\c1ccc(N2CCCCC2)o1)C(=O)Nc1cccc(Br)c1 | -12.5 | -12.5 | 427.6* | -17.7 | -4.6
N#CC1=C(N)N2C(=C(C#N)C1c1ccccc1)Sc1ccccc12 (stereo not drawn) | 4.8 | 12.3 | 8.1 | · | ·
O=C(NC1CCCCC1)c1ccc(S(=O)(=O)N2CCCCC2)cc1 | -3.2 | 0.9 | 0.9 | 14.2 | -1.3
O=C(CN1C(=O)C2C3C=CC(C3)C2C1=O)NCc1ccco1 (stereo not drawn) | 30.7* | 21.9 | 0.8 | -9.3 | 0.5
CC(C)CNc1ncnc2c1ncn2[C@H]1CN(C2CCCC2)C[C@@H](CO)O1 | · | · | · | 9.0 | -2.6
CC(C)NC(=O)C1CCCN(S(=O)(=O)c2ccc3c(ccn3C)c2)C1 (stereo not drawn) | -0.1 | -5.6 | 0.1 | · | 7.3
c1ccc(COc2ccc(OCCCNC3CCCC3)cc2)cc1 | 1.0 | -25.8 | 34.9* | ? | -10.0
O=C1NCC(COCc2ccccc2)O1 (stereo not drawn) | -3.8 | -1.6 | -0.1 | -16.4 | 4.1
O=C(CN1C(=O)S/C(=C\c2cc(Cl)c(O)c(Cl)c2)C1=O)Nc1ccccc1 | -2.1 | 12.0 | 48.3* | 29.2 | 5.8
SMILES | D1 potentiator | D1 antagonist | D1 agonist | DRD3 antagonist | D3 ag
O=[N+]([O-])c1ccc(CN2CC(N3CCN(CCO)CC3)CS2(=O)=O)cc1 (stereo not drawn) | · | · | · | 0.0 | -10.9
CC(C)(C)c1ccc(C(=O)Nc2ccc(-c3nc4ccccc4o3)c(O)c2)cc1 | 2.5 | 5.8 | -1.4 | · | 4.5
O=c1oc2cc(Oc3c([N+](=O)[O-])cc(C(F)(F)F)cc3[N+](=O)[O-])ccc2c2c1CCCC2 | 5.1 | -8.1 | 3.7 | -89.9* | 6.5
CCN(CC)C(=O)C1=C(C)Nc2nc3ccccc3n2C1c1cccc(Cl)c1 (stereo not drawn) | 2.1 | 11.7 | -1.4 | · | 2.0
Cc1ccc(S(=O)(=O)N2CCCN(C(C)c3nc4ccccc4c(=O)[nH]3)CC2)cc1 (stereo not drawn) | -4.6 | -38.0* | 2.1 | -4.0 | -1.2
O=C(Cn1nc(N2CCN(c3ccccc3)CC2)ccc1=O)NCc1ccccc1F | -3.0 | -36.8* | -0.2 | · | 1.1
COc1ccc(-c2cc(-c3ccc4c(c3)NC(=O)CO4)nc3c2COc2ccc(F)cc2-3)cc1 | -0.1 | 4.9 | -0.4 | · | -3.4
c1ccc(-c2ccccc2OCCOCCN2CCCCC2)cc1 | -10.9 | -47.0* | 24.1 | ? | -27.7
COc1ccc(Nc2c3c(nc4ccccc24)CCC3)cc1 | -10.8 | -26.4 | 7.5 | -2.0 | -14.9
CC(=O)Nc1c(I)cc(I)c(C(=O)O)c1I | · | · | · | · | 65.8*
COc1ccc(C2CC(c3ccc(Cl)cc3)Nc3nc(NC(=O)c4ccco4)nn32)cc1 (stereo not drawn) | -1.6 | 14.1 | 2.1 | -6.6 | 2.1
CC(C)(C)c1ccc(S(=O)(=O)c2cn(CC(=O)Nc3ccccc3)c3ccccc3c2=O)cc1 | -5.6 | -26.4 | 1.6 | · | -8.2
CCOC(=O)C1(C)CCCN1C(=O)c1csnn1 (stereo not drawn) | · | · | · | 0.0 | -6.4
Cc1ccc(CNC(=O)c2cc3c(s2)CS(=O)(=O)C3)cc1 | -0.3 | -6.0 | 3.5 | -7.1 | -4.1
O=C(Nc1sc2c(c1C(=O)NCc1cccnc1)CCCC2)c1ccco1 | 3.8 | -31.7* | 1.9 | 33.2 | -1.3
CC(=O)N1CCN(Cc2cc(=O)oc3cc(C)c(C)cc23)CC1 | · | · | · | -80.0* | -4.2
O=C(COC(=O)c1c(F)cccc1F)Nc1cccc(S(=O)(=O)N2CCCCC2)c1 | · | · | · | 0.0 | 2.9
CC(NCC(O)COc1ccc2ccccc2c1)c1ccccc1 (stereo not drawn) | 1.4 | 2.5 | 42.3* | -12.7 | -14.1
Cc1ccc(OCc2nc3ccccc3n2C(C(=O)NC(C)(C)C)c2ccncc2)cc1 (stereo not drawn) | · | · | · | 13.0 | 6.2
CC(C(=O)NC(C)(C)C)N(C(=O)CS(=O)CC(=O)Nc1ccc(F)cc1)C1CCCC1 (stereo not drawn) | -4.8 | 0.4 | 2.8 | 10.6 | 36.8*
NC(=O)c1ccc(Oc2ccc3ccc(=O)oc3c2)c([N+](=O)[O-])c1 | -0.8 | -2.0 | 4.0 | 8.9 | 2.9
CCCN1C2CCCC1CC(NC(=O)c1ccccc1OC)C2 (stereo not drawn) | -4.0 | 20.3 | -3.0 | -22.9 | -23.7
Cc1ccc(C(=O)N2[C@@H]3CN(C)C(=O)[C@@]2(Cc2ccccc2)[C@H]2C(=O)N(Cc4ccccc4)C(=O)[C@@H]32)cc1 | · | · | · | -9.1 | -12.5

Screens deposited in PubChem BioAssay by National Center for Advancing Translational Sciences (NCATS).
